Screening data: PubChem BioAssay, National Center for Advancing Translational Sciences (NCATS)
Sampled rows, rich in hits. Any-hit rate of the full collection: about 0.93%.
TRHR PAM = allosterically enhances the human TRH receptor; actives 0.66% (n = 360,000); enhancement, % at 2 µM; P34981; TRHR cells, fluo-8 calcium fluorescence, EC20 TRH enhancement; AID 493056; in the data active means enhancement above about 30%; further: 0% is about no effect
Target sequence (P34981 whole entry, looked up): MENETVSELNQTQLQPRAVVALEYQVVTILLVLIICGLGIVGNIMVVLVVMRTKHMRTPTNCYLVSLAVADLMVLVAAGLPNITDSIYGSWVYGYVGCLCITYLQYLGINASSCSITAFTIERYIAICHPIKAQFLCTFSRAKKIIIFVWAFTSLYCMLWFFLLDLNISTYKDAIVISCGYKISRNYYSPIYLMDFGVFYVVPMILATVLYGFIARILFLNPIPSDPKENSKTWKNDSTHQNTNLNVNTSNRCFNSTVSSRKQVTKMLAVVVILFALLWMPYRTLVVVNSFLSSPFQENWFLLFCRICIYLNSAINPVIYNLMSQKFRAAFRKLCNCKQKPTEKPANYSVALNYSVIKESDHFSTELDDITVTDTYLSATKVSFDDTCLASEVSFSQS
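Enhancer read-out: after compound pinning and an initial kinetic agonist-mode read, an EC20 of TRH (10 nM final) was injected and fluo-8 calcium signal (Ex 480/Em 530) followed at 1 s/cycle for 100 cycles in TRHR-expressing cells.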
PTHR1 agonist = PTHR1 (human) receptor agonism; actives 0.075% (n = 410,000); HEK293 GP2 PTHR1 cells, GloSensor cAMP luminescence, 1 h; AID 743266; Potency, µM (doses to about 115 µM), for the others: top-dose activation, actives largely listed as activators; further: potency means the concentration at half of the fitted maximal effect; nearly all actives have a fitted effect of over 55% in size
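HEK-293-derived GP2 cells expressing PTHR1 and a GloSensor cAMP reporter, 3,000/well, plated overnight, given luciferin plus IBMX (each 0.5 mM as added) for 1 h at 37 °C, then compound for 1 h at 37 °C. Luminescence was read after 15 min at room temperature.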
TRHR agonist = TRH receptor (human) agonism; actives 0.18% (n = 360,000); TRHR cells, calcium flux fluo-8, FDSS agonist mode; activation, % at 2 µM; AID 493084; P34981; in the data active means activation above about 30%; further: 0% is about no effect
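TRHR-expressing cells loaded with fluo-8 calcium dye; 23 nL library compound pin-transferred, kinetic FDSS fluorescence (Ex 480/Em 530) recorded about 180 s for agonist-induced calcium release, before a 10 nM TRH EC20 addition for potentiator mode.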
GLP1R cytotox = cytotoxicity in counter-screen for GLP-1R inverse agonists; HEK293 cAMP-luciferase reporter cells, luminescence, 24 h; Potency, µM (titrated, usually from 38.3 µM), without a hit: at the top dose activity change, negative = inhibition, actives largely listed as inhibitors; actives 0.13% (n = 410,000); AID 624418;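 further: loss of luciferase light is scored as toxicity; potency means the concentration at half of the fitted maximal effect; on the % scale 0 is the no-effect control and ±100 the full control effect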
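MLSMR compounds, 24 hr on cells at 37 deg C/5% CO2; luminescence after luciferase reagent (12 min RT). Inhibition counted as the undesired cytotoxic outcome.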
TRPML1 agonist = human mucolipin-1 channel agonism; Q9GZU1; TRPML1-expressing cells, Ca2+ dye fluorescence, FDSS; actives 0.12% (n = 410,000); activation, % (test concentration not listed); in the data active means activation above about 50%; inconclusive means mostly about 30% to 49%; further: 0% is about no effect
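Tetracycline-induced TRPML1-DL cells are seeded and incubated overnight before loading with a no-wash Ca2+ dye and quencher. Agonist activity is taken from the 110 s fluorescence read following compound pin-transfer on an FDSS, before EC80 54-4 challenge.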
TRPML1 inh = inhibitors of human TRPML1 channel; Q9GZU1; TRPML1-inducible cells, Ca2+ dye fluorescence, FDSS; stronger effect = lower value; inhibition of EC80 agonist-evoked calcium signal; activity change, negative = inhibition, % (no concentration beside the values); actives 0.02% (n = 390,000); AID 624415; in the data active means activity change below about -50%; inconclusive means between about -30% and that limit;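 further: stimulus is agonist 54-4 at its EC80 concentration; on the % scale 0 is the no-effect control and ±100 the full control effect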
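Tet-induced TRPML1-DL cells loaded with Ca8 no-wash calcium dye were read kinetically on FDSS. Compound addition was followed by EC80 agonist 54-4 (4 uM final); inhibition was read over 110 s.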
Active calls of the source: *; [ ] = dose if it differs, or a comment. Unless noted, the call rests on the fitted dose curve; in most records, active means well fitted curve in the direction sought with a large enough effect; inconclusive means small, poorly fitted or top-dose-only effect, or another doubt; inactive means no such curve, though single readings can be large; an effect the other way counts as inactive or inconclusive.

`O=Cc1cccc(C=O)c1` gave TRPML1 agonist -0.3.
CC(C)c1ccc(N(CC(=O)NCc2ccco2)C(=O)CCC(=O)Nc2ccccn2)cc1 was read as TRHR PAM 39.2*, PTHR1 agonist -18.7%, TRHR agonist -0.2, GLP1R cytotox -8.8%, TRPML1 agonist 0.0 and TRPML1 inh -2.8.
CCSc1nnc(NC(=O)C(C)Sc2nc3ccccc3[nH]2)s1 (centres undefined) was read as TRHR PAM 36.2*, PTHR1 agonist -20.7%, TRHR agonist 0.3, GLP1R cytotox 7.6%, TRPML1 agonist 1.8 and TRPML1 inh -3.9.
Screening Cc1cc2nn(-c3ccc(F)cc3)nc2cc1N returned TRHR PAM 32.1*, PTHR1 agonist -21.7%, TRHR agonist -0.6, GLP1R cytotox 114.9%, TRPML1 agonist 0.1 and TRPML1 inh -14.9.
CC(=O)N1c2ccc(S(=O)(=O)NCCC(=O)NC3CCCCCC3)cc2CC1C (centres undefined) was read as TRHR PAM 3.2, PTHR1 agonist -17.2%, TRHR agonist 1.3, GLP1R cytotox -3.9%, TRPML1 agonist 1.4 and TRPML1 inh -18.0.
`CN1C(=O)CC(c2ccco2)Sc2ccccc21` (centres undefined) gave TRHR PAM 35.0*, PTHR1 agonist -9.4%[57.5 µM], TRHR agonist -0.5, GLP1R cytotox 5.9%, TRPML1 agonist 0.4 and TRPML1 inh -4.4.
For COc1ccc(CCNS(=O)(=O)c2ccc(N3CCCC3=O)cc2)cc1 the results were PTHR1 agonist -0.6%, GLP1R cytotox 0.2%, TRPML1 agonist -0.5 and TRPML1 inh -8.4.
COc1ccc2nc(NC(=O)CSc3ccccc3)sc2c1 was read as TRHR PAM 32.1*, PTHR1 agonist -11.2%, TRHR agonist -0.8, GLP1R cytotox -0.6%, TRPML1 agonist -0.1 and TRPML1 inh -9.7.
Screening O=C(CCN1C(=O)/C(=C/C=C/c2ccccc2)SC1=S)Nc1ccccn1 returned TRHR PAM 39.4*, PTHR1 agonist -24.1%, TRHR agonist 0.3, GLP1R cytotox -12.2%[7.66 µM], TRPML1 agonist 1.1 and TRPML1 inh -9.5.
Screening CN(C)c1ccc(/C=C2\C(=N)N3C(=NC2=O)Sc2cc(S(C)(=O)=O)ccc23)cc1 returned TRHR PAM 1.9 and TRHR agonist 33.9*.
Screening Cc1cc(/C=C/c2ccnc3ccccc23)ccc1N returned TRPML1 agonist 27.4.
C(=C1c2ccccc2Oc2ccccc21)c1ccccc1 was read as TRPML1 agonist -0.3.
For COC(=O)C1[C@H]2SC(C)(C)C(C(=O)OC)N2C(=O)N1Cc1ccccc1 (some centres undefined) the results were TRPML1 agonist -0.6.
COc1cc(/C=N/NC(N)=S)ccc1OC(=O)c1ccc(C)cc1 was read as TRHR PAM 0.8, PTHR1 agonist -5.1%[57.5 µM], TRHR agonist 0.2, GLP1R cytotox inconclusive, TRPML1 agonist -0.2 and TRPML1 inh 24.1.
Screening COc1ccc(CN(C2CCCCC2C)S(=O)(=O)c2ccc(S(=O)(=O)N(C)C)cc2)cc1OC (centres undefined) returned TRHR PAM 5.7, PTHR1 agonist inactive, TRHR agonist 12.7, GLP1R cytotox 10.8%, TRPML1 agonist 133.9* and TRPML1 inh -25.0.
For N/C(=N\OC(=O)C12CC3CC(CC(C3)C1)C2)c1ccncc1 the results were TRHR PAM -2.1, PTHR1 agonist -25.8%, TRHR agonist -0.4, GLP1R cytotox -1.1%, TRPML1 agonist 60.7* and TRPML1 inh 11.6.
Screening CCCN1CCC(=O)N(CCC#N)CC1 returned TRPML1 agonist -0.3.
Screening COc1cc(N(C)C)c(OC)cc1/C=C1\Cc2ccccc2C1=O returned TRPML1 agonist 78.2*.
CC(=O)N1c2ccc(S(=O)(=O)NCCC(=O)N3CCC(C)CC3)cc2CC1C (centres undefined) was read as TRHR PAM 32.3*, PTHR1 agonist -14.2%, TRHR agonist -0.1, GLP1R cytotox 14.5%, TRPML1 agonist 0.4 and TRPML1 inh -14.6.
Screening COc1cc(C(=O)NCC(=O)NCCN2C(=O)S/C(=C\c3ccccc3Cl)C2=O)cc(OC)c1OC returned TRHR PAM 30.7*, PTHR1 agonist -18.5%, TRHR agonist -0.3, GLP1R cytotox 5.5%, TRPML1 agonist -0.8 and TRPML1 inh 0.5.
Screening CCCN(CCC)c1ccc(/C=C/c2sc3ccccc3[n+]2CCCCI)cc1 returned TRPML1 agonist 18.2.
For Cc1ccc(NC(=S)Nc2cccc(S(=O)(=O)Nc3c(C)n(C)n(-c4ccccc4)c3=O)c2)cc1 the results were TRHR PAM 32.4*, PTHR1 agonist -0.8%, TRHR agonist -0.2, GLP1R cytotox -0.7%, TRPML1 agonist -0.6 and TRPML1 inh 22.3.
For O=c1c2ccccc2sn1-c1ccccc1F the results were PTHR1 agonist -31.8% and GLP1R cytotox 10µM*.
For O=C(C1=C[C@@H](c2csc3ccccc23)C[C@@H](OCc2ccc(CO)cc2)O1)N1CCN(Cc2ccc3c(c2)OCO3)CC1 the results were TRHR PAM -1.5, PTHR1 agonist -5.1%, TRHR agonist 0.6, GLP1R cytotox -9.7%, TRPML1 agonist 1.6 and TRPML1 inh 21.2.
COc1ccc(Cl)cc1NC(=O)NC1CCCCC1 was read as TRHR PAM 31.5*, PTHR1 agonist -4.8%[57.5 µM], TRHR agonist -0.7, GLP1R cytotox 6.3%, TRPML1 agonist 1.7 and TRPML1 inh -7.2.
For O=c1c2ccccc2sn1-c1ccccc1 the results were TRHR PAM 1.6, PTHR1 agonist -14.1%, TRHR agonist 2.1, GLP1R cytotox inconclusive, TRPML1 agonist 5.4 and TRPML1 inh -0.2.
For Cc1cc(C)nc(/N=C(\N)Nc2ccc(OCCC(C)C)cc2)n1 the results were TRHR PAM -19.7, PTHR1 agonist -26.0%, TRHR agonist 27.3, GLP1R cytotox inconclusive, TRPML1 agonist 97.1* and TRPML1 inh -15.2.
For CCCNc1c(F)c(F)c2c(C)c3ccccc3nc2c1F the results were TRHR PAM 8.5, PTHR1 agonist -35.6%[57.5 µM], TRHR agonist 33.8*, GLP1R cytotox 86.1%, TRPML1 agonist 0.9 and TRPML1 inh -2.0.
